Source: PubChem
IDH1 R132H inh – qHTS for Inhibitors of mutant isocitrate dehydrogenase 1 (IDH1): qHTS. Isocitrate dehydrogenase [NADP] cytoplasmic (Homo sapiens), O75874. IDH1-R132H enzyme, NADPH consumption, diaphorase/resazurin fluorescence. Potency, µM (top dose mostly 76.6 µM), without a hit: top-dose activity change, negative = inhibition, usual class: inhibitors. actives 0.093% (n = 390,000). AID 602179, 2012; also: potency is read from the fitted curve at half-maximal effect; % is scaled to controls: 0 for no effect and ±100 for the full control effect; nearly all actives have a fitted effect of over 65% in size
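IDH1-R132H (0.5 ug/mL) preincubated 30 min with compound, then NADPH (0.016 mM) and alpha-KG (2 mM) added; 80 min at RT, pH 7.5. Remaining NADPH coupled via diaphorase/resazurin to fluorescence (540/590 nm); concentration-response curves normalized to no-enzyme control.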
LDHA block – qHTS assay for inhibitors of human lactate dehydrogenase; activity change, % (values are at about 110 or 230 µM); AID 1347041, 2019; L-lactate dehydrogenase A chain (Homo sapiens), P00338; purified LDHA, NADH/diaphorase-resazurin fluorescence; active compounds read low; actives 0.15% (n = 480,000); in the data active = activity change below about -30%; inconclusive = mostly about -25% to -30%;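 also: plate controls were DMSO wells for no effect and wells without enzyme for full effect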
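LDH5 2 nM; NADH 0.06 mM, pyruvate 0.2 mM; 200 mM Tris pH 7.4, EDTA, Tween-20; 5 min RT. Detection: diaphorase 0.133 mg/mL + resazurin 37 µM, fluorescence ex540/em590 at 0 and 20 min; normalized to enzyme-free and DMSO wells.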
GLP-1R agonist – qHTS of GLP-1 Receptor Agonists; HEK293 GLP-1R CRE-luciferase, luminescence, 4-6 h; cells express a hypersensitive GLP-1R form; actives 0.007% (n = 380,000); Glucagon-like peptide 1 receptor (Homo sapiens), P43220; Potency, µM (highest dose often 45.6 µM), for the others: at the highest dose activation, actives largely listed as activators; also: potency is read from the fitted curve at half-maximal effect; % of control where 0% means no effect
Target sequence (P43220 whole entry, looked up): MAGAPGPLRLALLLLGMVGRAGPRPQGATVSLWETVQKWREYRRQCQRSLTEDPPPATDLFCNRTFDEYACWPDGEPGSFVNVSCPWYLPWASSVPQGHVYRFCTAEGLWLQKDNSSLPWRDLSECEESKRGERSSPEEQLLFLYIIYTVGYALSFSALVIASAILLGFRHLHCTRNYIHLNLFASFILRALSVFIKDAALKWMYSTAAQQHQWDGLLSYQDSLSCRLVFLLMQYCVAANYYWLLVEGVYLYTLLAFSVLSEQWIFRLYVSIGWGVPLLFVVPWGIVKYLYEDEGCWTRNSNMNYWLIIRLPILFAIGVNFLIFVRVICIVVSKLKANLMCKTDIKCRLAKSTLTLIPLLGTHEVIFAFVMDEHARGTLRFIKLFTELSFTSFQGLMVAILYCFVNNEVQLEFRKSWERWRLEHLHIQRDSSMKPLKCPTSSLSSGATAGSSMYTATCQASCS
PTHR1 ag – qHTS for PTHR1 Agonists: Primary Screen; actives 0.075% (n = 410,000); Parathyroid hormone/parathyroid hormone-related peptide receptor (Homo sapiens), Q03431; Potency, µM (titrated, usually from 115 µM), without a hit: at the highest dose activation, most hits filed as activators; HEK293 GP2 PTHR1 cells, GloSensor cAMP luminescence, 1 h; also: potency is read from the fitted curve at half-maximal effect; nearly all actives have a fitted effect of over 55% in size
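HEK-293-derived GP2 cells expressing PTHR1 and a GloSensor cAMP reporter, 3,000/well, plated overnight, given luciferin plus IBMX (each 0.5 mM as added) for 1 h at 37 °C, then compound for 1 h at 37 °C. Luminescence was read after 15 min at room temperature.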
GLP1R cytotox – qHTS of GLP-1 Receptor Inverse Agonists: Cytotox Screen | HEK293 cAMP-luciferase reporter cells, luminescence, 24 h | Potency, µM (highest dose often 38.3 µM), for the others: at the top dose activity change, negative = inhibition, hits mostly inhibitors | actives 0.13% (n = 410,000);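 also: loss of luciferase light is scored as toxicity; potency is read from the fitted curve at half-maximal effect; % is scaled to controls: 0 for no effect and ±100 for the full control effect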
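A 23 nL compound transfer followed 12 hours of cell culture at 37 deg C; exposure then lasted 24 hr. Luciferase assay detection reagent was dispensed and plates read for luminescence after a 12 min room-temperature wait.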
GLP-1R inv ag – qHTS of GLP-1 Receptor Inverse Agonists (Inhibition Mode) | Glucagon-like peptide 1 receptor (Homo sapiens), P43220 | HEK293 GLP-1R CRE-luciferase, luminescence, 24 h; GLP-1R form is constitutively active | Potency, µM (highest dose often 38.3 µM), without a hit: at the highest dose activity change, negative = inhibition, actives largely listed as inhibitors | actives 1.6% (n = 410,000) | AID 624417, 2012; also: potency is read from the fitted curve at half-maximal effect; % is scaled to controls: 0 for no effect and ±100 for the full control effect; nearly all actives have a fitted effect of over 55% in size
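qHTS in 1536-well format: reporter HEK293 cells expressing constitutive GLP-1R activity in DMEM + 10% Nu serum, 24 hr with compounds at 37 deg C, luminescence read after 12 min with detection reagent.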
* marks the source's active call; other numbers are inactive results; i = inactive; ? = inconclusive; . = no result shown; [ ] = another dose, or the depositor's remark. Rows were chosen to be rich in hits. Some 1.7% of all compounds tested hit in one or more screens of this group. Unless noted, calls follow the shape of the dose curve; as a rule, active = well fitted curve in the direction sought with a large enough effect; inconclusive = small, poorly fitted or top-dose-only effect, or another doubt; inactive = no such curve, though single readings can be large; an effect the other way counts as inactive or inconclusive.

SMILES | IDH1 R132H inh | LDHA block | GLP-1R agonist | PTHR1 ag | GLP1R cytotox | GLP-1R inv ag
CCOc1ccc(NC(=O)CN(C)S(=O)(=O)c2ccc3[nH]c4c(c3c2)CCCC4)cc1 | 0% | -2 | . | -36% | -1% | 11µM*
CC(C)C[C@@H](CN1CCCC1CN1C(=S)NC[C@@H]1Cc1ccc(O)cc1)N1C[C@H](Cc2ccc(O)cc2)N(CCc2ccccc2)C1=S (stereo partly specified) | 10% | -6 | -2% | 9% | ? | 7.9µM*
COc1ccc(C(CNC(=O)c2cccc(NS(=O)(=O)c3ccc(C)c(F)c3)c2)N(C)C)cc1 (stereo unspecified) | -8% | -8 | 10% | -8% | -18% | 11µM*
O=C(O)C(c1c[nH]c2ccc(OCc3ccccc3)cc12)N1CCN(CC(=O)N2CCOCC2)CC1 (stereo unspecified) | . | 5 | . | . | . | .
O=C(N/N=C/c1ccc(O)cc1)c1cc(C23CC4CC(CC(C4)C2)C3)[nH]n1 | -2% | -2 | 15% | i | -32% | 1.4µM*
O=C(OCc1coc(-c2ccccc2)n1)C1=NN(C2CCS(=O)(=O)C2)C(=O)CC1 (stereo unspecified) | . | 3 | . | . | . | .
FC(F)(F)COc1nc(OCC(F)(F)F)nc(N2CCN(c3ccccc3)CC2)n1 | 1% | -4 | -1% | -15%[57.5 µM] | -20% | 5µM*
CCCC(=O)N1CCN(c2oc(/C=C/c3cccc(OC)c3)nc2C#N)CC1 | . | 14 | . | . | . | .
CC(=O)NCCNC(=O)c1ccc2ccccc2n1 | . | -31* | . | . | . | .
CN(C)CCCNc1nc(N)c([N+](=O)[O-])c(NC2CCCCC2)n1 | -4% | -11 | 2% | i | -27% | 13µM*
CCOc1cc(/C=C/C(=O)OC(C)C(C)=O)cc(Cl)c1OC (stereo unspecified) | . | 8 | . | . | . | .
Cc1cc(S(=O)(=O)N2CCN(CC(=O)N(C)Cc3ccccc3)CC2)ccc1Br | 2% | -3 | 5% | i | 1% | 8.9µM*
CCc1ccc(CN2CCC(Oc3ccc(C(=O)N4CCCC4)cc3)CC2)cc1 | 2% | -10 | -8% | -8% | ? | 7.9µM*
Cc1ccc(-n2nnc(C(=O)NCc3ccccn3)c2C)cc1F | . | 4 | . | . | . | .
CC1=Nc2ccccc2/C1=C/c1nc(-c2ccc(C)s2)oc1O | -2% | -1 | -1% | -37% | -12% | -6%
Cc1nnc(NC(=O)c2cc(=O)c3cc(Cl)cc(Cl)c3o2)s1 | . | 13 | . | . | . | .
COc1ccc(C2C3=C(CCCC3=O)Nc3cc(OC)cc(OC)c32)cc1 (stereo unspecified) | . | -11 | . | . | . | .
CCc1ccc2oc(C(=O)Nc3ccc4nsnc4c3)cc(=O)c2c1 | . | 21 | . | . | . | .
COc1ccc2c(C)c(CCC(=O)Nc3cccc(C)c3C)c(=O)oc2c1 | . | -11 | . | . | . | .
O=C(c1ccc(OC2CCN(Cc3ccc(F)cc3)CC2)cc1)N1CCCC1 | 5% | -6 | -3% | -3% | -3% | ?
Cc1ccc2c(c1)[C@H]1[C@H](CO2)[C@H](c2ccccc2)[C@]2(C)C(=O)Nc3ccc(Cl)cc3C(=O)N12 | 7% | -2 | -2% | i | 1% | 6.3µM*
NC(=O)c1ccc(NC(=O)CCc2ncc(-c3ccccc3F)o2)cc1 | . | -2 | . | . | . | .
Cc1cc(NC(=O)CN2CCN(c3nc(N4CCCC4)nc(N4CCCC4)n3)CC2)no1 | . | 10 | . | . | . | .
CCc1ccc(-c2cc(C)no2)cc1S(=O)(=O)N1CCCN(Cc2ccc(F)cc2)C1 | 0% | -3 | -5% | -27% | -24% | 2.5µM*
CC(=O)c1cn(CCOc2cc(C)ccc2C)c2ccccc12 | 5% | 1 | -8% | -40% | -6% | 1%
SMILES | IDH1 R132H inh | LDHA block | GLP-1R agonist | PTHR1 ag | GLP1R cytotox | GLP-1R inv ag
Cc1ccc(CNc2nc(-c3cccs3)nn2C(=O)CC(C)C)o1 | . | -20 | . | . | . | .
CC(C)(C)c1ccc(OCC(=O)NNC(=O)C2CCCO2)cc1 (stereo unspecified) | 4% | -4 | 3% | -1% | 0% | -13%
COc1ccc(N(C(=O)c2ccccc2C)S(=O)(=O)c2ccc(C)cc2)cc1 | -1% | 2 | . | -9% | -3% | 10µM*
CCN1C(=O)[C@H]2[C@@H](c3ccc(-c4ccc(F)cc4)cc3)N3CCCC[C@@]3(C(=O)OC)[C@H]2C1=O | 6% | 0 | -6% | -13% | 8% | 5.6µM*
C=C(C)COc1ccc(Cl)cc1C(N)=O | . | 1 | . | . | . | .
COc1ccccc1NC(=O)Nc1nc(CC(=O)N2CCN(c3ccccc3F)CC2)cs1 | -1% | -2 | -1% | -72% | -12% | 10µM*
COc1cc(NC(=O)c2ccc(S(=O)(=O)N(C)c3ccccc3)cc2)cc(OC)c1 | -6% | -5 | 2% | i | -12% | 10µM*
COc1ccc(-c2nsc3c(N4CCCCC4C)ncnc23)cc1 (stereo unspecified) | 16% | 1 | -12% | -43% | 39% | 0.28µM*
CCC[C@H]1CN(c2ccc(Br)cc2)C(=O)[C@@H]1CC(=O)Nc1ccc(OC)cc1 | 11% | 0 | -2% | -73% | -8% | 7.9µM*
Cc1ccc(/C=N/NC(=O)CSc2nc3ccccc3n2Cc2ccc(Cl)cc2)o1 | 1% | 2 | -9% | -18% | -23% | 10µM*
CCCSc1nsc(NC(=O)C(c2ccccc2)c2ccccc2)n1 | 0% | -1 | -11% | -15%[57.5 µM] | ? | 3.2µM*
COc1ccc(Nc2ncccc2C(=O)Nc2ccccc2)cc1 | 11% | 10 | 5% | -1%[57.5 µM] | 7% | ?
O=C(CSc1ccc2ccccc2n1)N(C1CCCC1)C1CCS(=O)(=O)C1 (stereo unspecified) | . | 11 | . | . | . | .
CCN1CCN(c2cc(C)c3cc(NC(=S)N4CCN(c5ccccc5)CC4)ccc3n2)CC1 | 5% | -4 | 8% | i | 20% | 1.3µM*
CCCCCCC[C@@H](C/C=C/CCC(=O)N(C)C/C(=C/Cl)C/C(=C\C(=O)N1CC(OC)=CC1=O)OC)OC | -1%[38.3 µM] | 5 | -3% | -51% | 2% | -27%
CCN(CC)CCCn1c2c(c(SCC(=O)Nc3ccc(OC(F)(F)F)cc3)nc1=O)CCC2 | 3% | -8 | 1% | -2% | -12% | 3.5µM*
OCCN1CCN(CC(O)COC(c2ccc(F)cc2)c2ccc(F)cc2)CC1 (stereo unspecified) | 0% | ? | 5% | i | -16% | 3.5µM*
COC(=O)C1(C(=O)OC)C[C@H](/C=C/c2ccccc2)N(Cc2ccccc2OC)[C@@H]1c1cccs1 | . | 2 | . | -1% | 32% | 10µM*
